# According to PubChem BioAssay AID2314 (National Center for Advancing Translational Sciences (NCATS), 2010):
# Among all 300,000 compounds or so, about 37,000 (12%) were called active. Cut-off read from the data, not from the text of the source: active = max response mostly above about 13% (no sharp cut-off); inactive = mostly below about 14%. What follows is part of a selection rich in actives, with near analogues and random picks from the rest.
# Test: Cycloheximide Counterscreen for Small Molecule Inhibitors of Shiga Toxin; note: read at 38.3 µM for the half of the compounds with a filed dose; 0% is about no effect
# Details: cell reporter, cycloheximide protein synthesis inhibition counterscreen; active compounds read high
row,Compound,max response
1,CCCCNC(=S)N/N=C1\CCCCc2ccccc21,-5.15% (inactive)
2,CCc1nc(N2CCN(C(C)=O)CC2)c2c3c(sc2n1)CCCC3,1.8% (inactive)
3,CN(CCC(=O)Nc1cc(S(=O)(=O)N(C)C)ccc1Cl)CC(=O)Nc1ccc(F)cc1,-1.74% (inactive)
4,CN1CCN(CC(=O)Nc2cccc([N+](=O)[O-])c2)CC1,1.18% (inactive)
5,O=C(NCC1COc2ccccc2O1)C1(c2ccccc2)CCCC1 (centres undefined),-2.77% (inactive)
6,Cc1[nH]c(C)c(S(=O)(=O)N2CCN(c3cccc(C(F)(F)F)c3)CC2)c1C(=O)N1CCCC1,-5.38% (inactive)
7,CSc1ccccc1NC(=O)c1cc(Cl)sc1Cl,2.39% (inactive)
8,CSc1nnc(C2CCCN(CC(=O)Nc3ccccc3N3CCOCC3)C2)n1C(C)C (centres undefined),-6.84% (inactive)
9,CC1(C)Cc2c(sc(NC(=O)C(=O)N3CCOCC3)c2C#N)CO1,-9.16% (inactive)
10,COCc1ccc(C(=O)N2CCc3c([nH]c4ccccc34)C2c2ccccn2)s1 (centres undefined),-4.02% (inactive)
11,C/C(=N\NC(=O)Cc1ccc(Br)cc1)c1cccnc1,1.49% (inactive)
12,N=c1c2c3c(sc2nc2n1CCCCC2)CCCC3,15% (inactive)
13,COC(=O)c1ccc(COC(=O)c2cnc(Cl)c(Cl)c2)cc1,34.6% (active)
14,CCOc1ccc(NC(=O)c2ccc(NC(=O)C3CCCO3)cc2)cc1 (centres undefined),14.7% (inactive)
15,CCOC(=O)C1(Cc2cccc(OC)c2)CCCN(C(=O)CCSC)C1 (centres undefined),28.4% (active)
16,O=C(OCC(=O)c1cccs1)c1ccc([N+](=O)[O-])o1,3% (inactive)
17,COc1ccc(-c2c(-c3ccc(OC)cc3O)nc(C)nc2C(F)(F)F)cc1,-2.37% (inactive)
18,Cc1cc(Br)ccc1NC(=O)c1sc2ncn(CC(=O)N3CCN(c4ccccn4)CC3)c(=O)c2c1C,-5.58% (inactive)
19,O=C(Nn1c(-c2ccccc2)nc2ccccc2c1=O)c1ccc([N+](=O)[O-])cc1,1.01% (inactive)
20,CC(C)=CCN1CCN(CCCc2ccccc2)CC1CCO (centres undefined),-0.846% (inactive)
21,Cc1ccc2nc(-c3ccc(Br)cc3)cn2c1,17.6% (active)
22,CC1C(=O)C(C)C(c2ccc(O)cc2)NC1c1ccc(O)cc1 (centres undefined),-3.88% (inactive)
23,O=C1CS(=O)CN1c1ccc(Oc2ccccc2)cc1 (centres undefined),-1.61% (inactive)

row,Compound,max response
1,CN(Cc1ccccc1)c1nc2c(c(=O)[nH]c(=O)n2C)n1CCSc1nc2ccccc2[nH]1,0.491% (inactive)
2,CCc1ccc(S(=O)(=O)Nc2cc3c(cc2N2CCCCC2)n(C)c(=O)c(=O)n3C)cc1,3.05% (inactive)
3,COc1ccc([N+](=O)[O-])cc1NCC(=O)c1ccc(C)cc1,20.4% (inactive)
4,Cc1cccc(N2CCN(C(C)C(=O)N3CCc4ccccc43)CC2)c1C (centres undefined),-5.33% (inactive)
5,CC(=O)Nc1ccc(Oc2ccc3c(c2)C(=O)NC3=O)cc1,-1.54% (inactive)
6,O=C(Nc1ccc(F)cc1)C1CCCN(S(=O)(=O)c2ccc(-n3cnnn3)cc2)C1 (centres undefined),-0.989% (inactive)
7,CCCCNc1ccc(C(=O)Nc2cccc(C)n2)cc1[N+](=O)[O-],12.7% (active)
8,COc1ccc(/C=C/C(=O)Nc2c(C)nn(C)c2C)cc1COc1ccc(Br)cc1,-4.32% (inactive)
9,CC1(C(=O)O)CCC(C(=O)Nc2ccc(Cl)c(Cl)c2)C1(C)C (centres undefined),-1.72% (inactive)
10,Cc1cc2c(cc1S(=O)(=O)CCC(=O)NCc1ccccc1)OCC(=O)N2,-1.02% (inactive)
11,COc1ccc(N2CCN(C(=O)CSc3ncnc4c3cnn4-c3ccc(OC)cc3)CC2)cc1,-1.01% (inactive)
12,Cc1nnc(C)n1/N=C/c1ccc(C(C)C)cc1,4.86% (inactive)
13,CCOC(=O)c1sc(NC(=O)CSc2n[nH]c(CC)n2)nc1C,0.587% (inactive)
14,S=c1[nH]ccn1-c1ccc(Cl)cc1,-4.55% (inactive)
15,COc1ccc(CNC(=O)c2c[nH]c3c(OC)cc(OC)cc3c2=O)cc1,2.74% (inactive)
16,CCOC(=O)c1ccc(NC(=O)Cn2cnc3cc(C)c(C)cc32)cc1,6.04% (inactive)
17,O=C(NCCS(=O)(=O)N1CCN(c2ccccc2F)CC1)c1ccc(Br)o1,8.75% (inactive)
18,O=S(=O)(Nc1ccccc1Cl)c1cccc2nsnc12,1.19% (inactive)
19,CC(=O)NC1CCN(CC(=O)Nc2nccs2)CC1,4.21% (inactive)
20,Cc1nc2cc(NC(=O)NC3CC3)ccc2n1C,20.8% (active)
21,COc1ccc(C(=O)NNC(=S)NC(=O)c2ccccc2)cc1,8.67% (inactive)
22,O=C(Nc1ccc(CN2CCOCC2)cc1)c1cc(Cl)ccc1Cl,-1.65% (inactive)
23,CCOc1cc(/C=N/NC(=O)CN2CCCCC2)ccc1O,-1.36% (inactive)

row,Compound,max response
1,CC(C)c1ccc(NC2CCCN(C(=O)c3ccncc3)C2)cc1 (centres undefined),-4.01% (inactive)
2,Cc1ccc(N(Cc2ccccc2O)C(=O)c2ccccc2F)cc1,-1.08% (inactive)
3,CC(C)(C)OC(=O)CNC(=O)c1[nH]cnc1C(=O)N[C@@H](Cc1ccccc1)C(=O)OCc1ccccc1,-1.14% (inactive)
4,CCS(=O)(=O)n1nc(-c2ccc(OC)cc2)nc1SC,23.6% (active)
5,Clc1cccc(N=C2NN=C(c3ccc4c(c3)OCCO4)CS2)c1,74.7% (active)
6,COCCCNC(=O)COc1cc(C)c(Cl)c(C)c1,5.62% (inactive)
7,COc1ccc(OCC(=O)Nc2cc(C)c(Cl)cc2OC)c([N+](=O)[O-])c1,13.9% (active)
8,CCc1ccc(NC(=O)COC(=O)c2cccs2)cc1,51.3% (active)
9,O=C(CN1CCOCC1)Nc1c(Cl)cc(Cl)cc1Cl,-2.9% (inactive)
10,CCOCCCn1c(SCC(=O)Nc2cc(OC)ccc2OC)nc2ccccc2c1=O,-2.84% (inactive)
11,CC1CCc2c(nc3ncnn3c2Nc2ccc(OC(F)(F)F)cc2)C1 (centres undefined),0.841% (inactive)
12,C/C(=C\C(=O)c1ccccc1)Nc1cccc(O)c1,29.3% (active)
13,CCn1cc(C(=O)NCCCN2CCCCCC2)c(=O)c2cc(S(=O)(=O)N3CCc4ccccc4C3)ccc21,-1.21% (inactive)
14,O=[N+]([O-])c1cc(S(=O)(=O)CCCN2CCOCC2)ccc1F,-6.03% (inactive)
15,CN1C/C(=C/c2cccs2)C(=O)/C(=C\c2cccs2)C1,35.9% (active)
16,O=C(CSc1nnnn1C1CCCC1)N1CCCCC1,27% (active)
17,CCn1nc(C(=O)OCC(=O)N2c3ccccc3CC2C)c2ccccc2c1=O (centres undefined),-2.9% (inactive)
18,COc1ccccc1NC(=O)/C=C/C(N)=O,9.83% (inactive)
19,COc1ccc(S(=O)(=O)N(CC(=O)N/N=C/c2ccccc2C(=O)O)c2ccccc2OC)cc1,1.7% (inactive)
20,COc1ccc(-n2c(C)cc(C(=O)COC(=O)c3cc(OC)c(OC)cc3NC(=O)c3cccs3)c2C)cc1,-3.59% (inactive)
21,Cc1cc(NC(=O)c2ccccc2C)no1,32.6% (active)
22,COc1ccc(NC(=O)C2=CC(c3ccc(OC)c(OC)c3)=NS(=O)(=O)N2C)cc1,-6.05% (inactive)
23,COc1cc(Cl)c(C)cc1NC(=O)CSc1nnc(-c2ccco2)n1CC(C)C,-3.52% (inactive)

row,Compound,max response
1,O/N=C(\C[n+]1ccccc1)c1ccc(Br)cc1,-6.18% (inactive)
2,CSc1ncccc1C(=O)NCc1ccccc1Cl,2.57% (inactive)
3,COC(=O)c1cc(NC(=O)c2ccco2)ccc1N1CCOCC1,-1.96% (inactive)
4,CCCNC(=O)N1CCC(c2ccc3c(c2)OCO3)CC1,-1.8% (inactive)
5,O=C(NCCOc1ccccc1Cl)C(=O)Nc1ccccc1,-6.33% (inactive)
6,COc1cc2c(C(=O)O)c(C)n(C)c2c2ccccc12,-4.45% (inactive)
7,CC1CCc2c(sc3nc4n(c(=O)c23)CCS4)C1 (centres undefined),31.9% (inactive)
8,Cc1cccc(C(=O)NC(=S)N2CCN(c3ccc([N+](=O)[O-])cc3)CC2)c1,-1.96% (inactive)
9,C[C@@H]1O[C@@H](OC[C@H]2O[C@@H](Oc3cc(O)c4c(c3)O[C@H](c3ccc(O)c(O)c3)CC4=O)[C@H](O)[C@@H](O)[C@@H]2O)[C@H](O)[C@H](O)[C@H]1O,-3.85% (inactive)
10,Cc1ccc2oc(=O)c3cnn(CC(=O)N4CCCCCC4)c3c2c1,-10.3% (inactive)
11,COCC1CCCN(Cc2cn[nH]c2-c2cc3ccccc3o2)C1 (centres undefined),7.39% (inactive)
12,COc1cc(CNCCN(C)C)ccc1OCc1c(F)cccc1Cl,-2.65% (inactive)
13,CN(C)c1ccc(CNC(=O)CN2C(=O)COc3ccc(S(=O)(=O)N4CCCC4)cc32)cc1,9.54% (inactive)
14,Cc1ccc(C)c(OCc2cc(C(=O)N3CCN(c4cnccn4)CC3)no2)c1,19.7% (inactive)
15,O=C(Nc1ccccc1N1CCOCC1)c1ccc(OCc2cscn2)cc1,-3.59% (inactive)
16,O=C(CNC(=O)c1ccco1)OCC(=O)c1ccccc1,19.9% (inactive)
17,O=C(Nc1cccc([N+](=O)[O-])c1)N1CCc2ccccc2C1,51.1% (active)
18,Nc1ccccc1C(=O)NC1CCCCNC1=O (centres undefined),-3.17% (inactive)
19,CCC(C)NC(=O)c1ccc(N2CCC3(CC2)OCCO3)c([N+](=O)[O-])c1 (centres undefined),20% (active)
20,Cn1c(N)c(C(=O)COC(=O)C23CC4CC(CC(C4)C2)C3)c(=O)n(C)c1=O,-2.04% (inactive)
